Test results taken from PubChem BioAssay AID504727 (Broad Institute, 2011).
Unmarked numbers belong to inactive results. The source made the active and inactive calls.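 How the source made its calls: active means fitted half-maximal concentration AC50 at or below ten times the highest valid tested dose, with signal falling as DNA is displaced (actives reach about 34 µM in these data); inconclusive means flat fit at moderate signal loss, or poor fit quality; inactive means the rest, including signal rising instead of falling.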

test: DNA intercalators displacing acridine orange, dose response, artefact control for KSHV LANA DNA-binding inhibitor project, biochemical, fluorescence polarization, cherry-picked samples, set 2 (AID 504727); details: AC50: Acridine orange-DNA displacement; series mostly up to 35 µM; activity change, negative = DNA displacement: at the top concentration;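 on activity change, negative = DNA displacement: 0% = median of neutral control wells and -100% = mitoxantrone positive control wells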

Row | Compound | activity change, negative = DNA displacement | AC50
1 | Cc1cc(=O)oc2cc(OCC(=O)N3CCN(Cc4ccc5c(c4)OCO5)CC3)ccc12 | -0.682% | 
2 | Cc1cc(/C=C2\C(=O)NC(=O)N(Cc3ccccc3)C2=O)c(C)n1-c1ccc(Cl)c(C(=O)O)c1 | 4.37% | 
3 | Nc1ccc2nonc2c1[N+](=O)[O-] |  | 8.02 µM (active)
4 | CC(C)CC(=O)Nc1ccc(S(=O)(=O)N2CC3CC(C2)c2cccc(=O)n2C3)cc1 (centres undefined) | -1.57% | 
5 | O=[N+]([O-])c1ccc(N2CCCCCC2)c2nonc12 |  | 13.7 µM (active)
6 | COC(=O)C1=C(c2ccc(OC(F)(F)F)cc2)C[C@@H]2CC[C@H]1N2C(=O)NC1CCCCC1 | 6.88% | 
7 | O=c1[nH]c(=O)n(C2CCCCC2)c(O)c1C=Nc1ccc(N2CCOCC2)cc1 | 2.56% | 
8 | N/C(=N\N=C/c1ccc(-c2ccc(O)c(C(=O)O)c2)o1)N[N+](=O)[O-] | 2.31% | 
9 | Nc1ccc2ccc3cccc[n+]3c2c1 |  | 1.87 µM (active)
10 | CN(C)C1C(=O)C(C(N)=O)=C(O)C2(O)C(=O)C3=C(O)c4c(O)cccc4C(C)(O)C3C(O)C12 (centres undefined) | 1.49% | 
11 | O=c1c2ccccc2nc(/C=C\c2ccccc2[N+](=O)[O-])n1-c1ccccc1O | 5.85% | 
12 | CCOC(=O)C1CCCN(c2ccc([N+](=O)[O-])c3nonc23)C1 (centres undefined) |  | 3.67 µM (active)
13 | CCN(CC)C(=O)c1ccc2c(c1)C1C=CCC1C(C(=O)O)N2 (centres undefined) | 6.31% | 
14 | CCn1c(O)c(N=Nc2cccc(S(=O)(=O)N3CCOCC3)c2)c(=O)n(CC)c1=S | -0.935% | 
15 | CCOC(=O)c1c(/N=C/c2c(O)n(-c3cccc(C)c3)c(=O)[nH]c2=O)sc2c1CCCC2 | 4.56% | 
16 | COCCNC(=O)Cn1cc(/C=C2\C(=O)NC(=O)N(c3cccc(C)c3C)C2=O)c2ccccc21 |  | 20.4 µM (active)
17 | CC1=NCCc2c1[nH]c1cc(O)ccc21 |  | 3.74 µM (active)
18 | COc1ccc(OC)c(N2C(=O)NC(=O)/C(=C\c3ccc([N+](=O)[O-])s3)C2=O)c1 | 4.68% | 
19 | CC(Cc1ccccc1)NC(=O)NC(C)Cc1ccccc1 (centres undefined) | -2.07% | 
20 | CC(OC(=O)c1cn(C)c2ccccc12)C(=O)N1CCCC1 (centres undefined) | 6.83% | 
21 | Cc1cc(OCC(=O)OC(C)(C)C)c2c3c(c(=O)oc2c1)CCC3 | 2.45% | 
22 | O=C(O)c1cccc2c1NC(C(=O)O)C1CC(Sc3ccccc3[N+](=O)[O-])C(Cl)C21 (centres undefined) | 5.91% | 
23 | CCCCc1ccc(C(=O)O)nc1 | 2.8% | 
24 | CN1CCN(c2ccc([N+](=O)[O-])c3no[n+]([O-])c23)CC1 |  | 29.2 µM (active)
